Assay outcomes deposited in PubChem by National Center for Advancing Translational Sciences (NCATS).
A selection: hits, their analogues and other compounds. The true share with any hit is near 6.1%.
D3 antag = D3 dopamine receptor (human) antagonism; P35462; D3R cells, DiscoveRx beta-arrestin luminescence, antagonist mode; stronger effect = lower value; max response, negative = inhibition, %; 2.5% of 360,000 active; in the data active = max response below about -50%; inconclusive = no clear call, values can overlap the other calls
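Cells expressing the human receptor were seeded at 1500 cells/well, incubated overnight at 37 degrees C in 5% CO2, then exposed to library compounds with dopamine controls for 90 minutes at 37 degrees C before luminescent detection.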
D1 agonist = human D1 receptor agonism; P21728; HEK293 T-REx D1 cells, calcium flux, agonist mode; activation, % at 2 µM; 1% of 360,000 active; in the data active = activation above about 30%
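Tetracycline-induced HEK293 TREx D1 cells, force-coupled to calcium signalling, were dye-loaded with a no-wash calcium kit. Compound was pin-added after a 10 s baseline. Fluorescence was read kinetically at 1 cycle/s for 180 s, with calcium rises flagged as agonism.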
D1 antagonist = antagonists of human D1 dopamine receptor. AID 504652. P21728. 3.2% of 360,000 active. activity change, negative = inhibition, % at 10 µM. HEK293 TREx D1 cells, calcium flux, dopamine EC80; stronger effect = lower value; in the data active = activity change below about -30%
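Cells carrying a force-coupled, tetracycline-inducible human D1 receptor report calcium flux. Each well gets a 10 s baseline, compound with 180 s monitoring, then an EC80 dopamine stimulus with a second 180 s kinetic read.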
DRD3 agonist = D3 dopamine receptor (human) agonism | P35462 | D3R DiscoveRx beta-arrestin cells, luminescence, 90 min | max activation, % | 0.58% of 410,000 active; in the data active = max activation above about 30%
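Agonist mode: compounds and dopamine controls were applied to plated cells for 90 min at 37 degrees C after an overnight attachment at 1500 cells/well. Luminescent read-out followed 30 - 60 minutes at room temperature with DiscoveRx detection reagent.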
D1 potentiator = enhances dopamine response at the human D1 receptor | HEK293 TREx D1 cells, calcium flux, dopamine EC20 potentiation | potentiation, % at 10 µM | 0.036% of 360,000 active; in the data active = potentiation above about 30%
ERG-DNA inh = ERG Ets/DNA interaction inhibition; fluorescence polarization, His-ERG Ets domain / labelled DNA; Potency, µM (highest dose often 76.9 µM), usual class: inhibitors; 0.028% of 370,000 active; AID 624246; active = well fitted inhibition curve with a large enough effect in the polarisation, with a control signal flat; inconclusive = small, poorly fitted or top-dose-only effect, or effect the other way, or a change in a side signal; inactive = no such curve, though single readings can be large or run the other way; the % refers to the polarisation;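 also: polarization taken with two DNA probes labelled with fluorescein and Texas red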
Target sequence (P11308 whole entry, looked up, the tested form may be a part): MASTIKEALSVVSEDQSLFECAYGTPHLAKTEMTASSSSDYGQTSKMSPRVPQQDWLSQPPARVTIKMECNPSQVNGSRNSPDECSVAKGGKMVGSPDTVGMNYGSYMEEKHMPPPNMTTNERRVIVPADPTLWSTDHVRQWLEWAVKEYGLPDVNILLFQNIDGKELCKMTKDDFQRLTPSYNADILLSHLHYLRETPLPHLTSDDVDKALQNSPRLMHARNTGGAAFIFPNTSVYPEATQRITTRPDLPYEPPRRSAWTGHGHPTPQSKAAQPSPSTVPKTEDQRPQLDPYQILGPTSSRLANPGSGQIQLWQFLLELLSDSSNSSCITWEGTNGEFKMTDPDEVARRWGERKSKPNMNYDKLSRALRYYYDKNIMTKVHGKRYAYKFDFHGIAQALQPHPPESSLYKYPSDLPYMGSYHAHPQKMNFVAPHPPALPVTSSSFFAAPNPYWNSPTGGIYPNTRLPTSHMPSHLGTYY
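His-tagged ERG Ets domain (1 uM in the protein solution; 300mM KCl, 50mM Tris-HCl, 1mM EDTA, 1mM DTT, pH 7.5) received compound, then a probe mix of 5 nM fluorescein-DNA and 100nM Texas-615-DNA. Fluorescence polarization was read for both dyes.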
Large screens that a line does not name were inactive.

COc1cccc(CN2CCc3[nH]c(=S)[nH]c(=O)c3C2)c1	none
OC1CCCN(CC(O)COC(c2ccccc2)c2ccccc2)C1 (stereo not given)	none
CCOn1c(=O)c(-c2cccc3ccccc23)[n+]([O-])c2ccccc21	none
O=C1c2ccc3c4c(ccc(c24)C(=O)N1c1cccc(O)c1)C(=O)N(c1cccc(O)c1)C3=O	D3 antag -82.4
CCOC(=O)C(=CNc1ccc(N2CCOCC2)cc1)C(=O)OCC	none
Cc1ccc(C(=O)Nc2ccc(N3CCN(C)CC3)cc2)cc1C	D1 antagonist -31.3
CCOC(=O)/C(=C\c1cccc(O)c1)c1nc2sc(C)c(C)c2c(=O)[nH]1	D3 antag -58
OCCNCCSc1ccc(Cl)cc1	none
CN(C)CCN1C(=O)C(O)=C(C(=O)c2cc3ccccc3o2)C1c1cccc(Br)c1 (stereo not given)	D3 antag inconclusive, D1 antagonist -38
COc1ccc(NC(=O)NC23CC4CC(CC(C4)C2)C3)cc1OC	D3 antag inconclusive
CCOc1ccc(-c2nc3scc(-c4cccs4)c3c(=O)[nH]2)cc1	D1 antagonist -75
O=C(NCc1ccccc1)C1CCCN(S(=O)(=O)c2ccc(Br)cc2)C1 (stereo not given)	none
O=C1CCCC2=C1C(c1ccco1)Nc1ccc3ccccc3c12 (stereo not given)	D1 antagonist -36
CC1CCN(C(=O)c2cc(S(=O)(=O)N3CCCCC3)c[nH]2)CC1	D1 antagonist -33
CCOC(=O)c1cc(-c2csc(-c3ccc(C(C)(C)C)cc3)n2)on1	DRD3 agonist 31.8
O=C(O)/C=C/C(=O)Nc1ccc(Oc2ccccc2)cc1	none
O=C(O)[C@@H]1CSC2(CCSC2)N1 (stereo not given in full)	none (no result: D3 antag, DRD3 agonist, ERG-DNA inh)
CCOc1ccc(-c2nnc(NC(=O)CCCOc3cccc(C)c3)o2)cc1	D1 antagonist -33.0
Cc1nn(Cc2c(F)c(F)c(F)c(F)c2F)c(C)c1NC(=O)c1ccc(COc2cc(Cl)ccc2Cl)cc1	none
N/C(=N\OC(=O)c1cccnc1)c1ccccc1Cl	none
CCc1ccc(-c2cc(C(=O)N/N=C/c3ccco3)[nH]n2)cc1	D1 antagonist -67.3
CC1CCN(CCCOc2ccc(OCc3ccccc3)cc2)CC1	D3 antag -70, D1 agonist 76, D1 antagonist -40
C[N+](C)(C)CCOc1ccc([N+](=O)[O-])cc1	D1 antagonist -31
CCN(CC)c1ccc(NC2=C(Cl)C(=O)c3ccccc3C2=O)cc1	D3 antag -82.2, D1 antagonist -38.7
CCCCn1c(=N)n(CC(O)COc2ccc(C)cc2)c2ccccc21 (stereo not given)	none
CC(=O)c1cccc(NC(=O)c2cc(-c3ccc(C)cc3)on2)c1	none (no result: ERG-DNA inh)
CC(O)c1nc2ccccc2n1CCOc1ccccc1 (stereo not given)	D3 antag inconclusive, D1 agonist 43, D1 antagonist -46
CSCCNC(=O)c1cccc(Cl)c1	none
Cc1ccc(S(=O)(=O)N2CCOCC2)cc1NC(=O)CN1CCN(c2ccc(O)cc2)CC1	none
COc1cccc(CNC(=O)CCCn2ncn3c(cc4occc43)c2=O)c1OC	none (no result: D3 antag)
COc1ccc(NC(=O)c2c(NC(=O)COc3ccccc3)sc3c2CCCCC3)cc1	D1 antagonist -37 (no result: D3 antag)
O=C(Cn1cnc2ccccc21)Nc1ccc(F)c(F)c1	none
Cc1ccc(S(=O)(=O)N(C)CCCC(=O)Nc2ccncc2)cc1	D1 antagonist -35 (no result: D1 potentiator)
CCOC(=O)C1CCN(C(=O)Cn2c(=O)oc3cc(S(=O)(=O)N4CCC(C)CC4)ccc32)CC1	D1 antagonist -39 (no result: D3 antag)
Cc1ccc(CC(=O)Nc2ccc(S(=O)(=O)N3CCOCC3)cc2)cc1	none
NNC(=O)CCC(=O)Nc1ccccc1	D1 antagonist -33
O=C(CCCSc1nnnn1-c1cccc2ccccc12)c1ccc(F)cc1	D1 agonist 62, D1 antagonist -47
CC(C)c1ccc(Nc2ccc(C(=O)O)cc2[N+](=O)[O-])cc1	none
CC1=Nc2ccccc2/C1=C\c1sc(Nc2ccc(C)cc2)nc1O	D3 antag -54.2
Cc1c(C(=O)N2CCCC2)sc(NC(=O)c2ccc(Cl)cc2)c1C#N	D3 antag -55, D1 antagonist -64
CCc1nc(SCC(=O)N2CCOCC2)c2c(=O)n(C)c(=O)n(C)c2n1	none
O=C(CCN1CCN(c2ccccn2)CC1)Nc1ccc(F)cc1	D3 antag inconclusive
O=C1C(Cc2ccccc2)Nc2ncnc(N3CCOCC3)c2N1Cc1ccccc1 (stereo not given)	none (no result: D1 agonist, D1 antagonist, D1 potentiator)
CC(CC(=O)Nc1ccc2c(c1)c(=O)n(C)n2-c1ccccc1)c1ccccc1 (stereo not given)	D3 antag -78 (no result: D1 agonist, D1 antagonist, D1 potentiator, ERG-DNA inh)
CCOc1ccc(CCNC(=O)C(O)c2ccccc2)cc1 (stereo not given)	none
COCCOc1cc(NC(=O)CS(=O)CC(=O)N(C)C)c(Cl)cc1Cl (stereo not given)	none
COc1ccc(-n2cc(-c3ccccc3)c3c(NN4CCOCC4)ncnc32)cc1	none
O=C1CCCC2=C1C(c1ccc(Cl)cc1)N1C(=O)CCSC1=N2 (stereo not given)	none
COc1cc(N2CCCC2)c(OC)cc1/C=C1/NC(=S)NC1=O	D1 agonist 183, D1 antagonist -35 (no result: ERG-DNA inh)
COc1cc(C(c2sc3nc(C)nn3c2O)N2CCC3(CC2)OCCO3)cc(OC)c1OC (stereo not given)	D3 antag -51
Cc1cc(C)nc(NC(=NCCc2c[nH]c3ccc(Cl)cc23)NC(=O)c2ccccc2C)n1	none (no result: D3 antag)
COc1ccc([N+](=O)[O-])cc1NCc1cccc([N+](=O)[O-])c1	D3 antag -53
CN(CC(=O)Nc1cccc(F)c1)C(=O)/C=C/c1ccc(Br)s1	none
O=C(CCN1CCN(c2ccccc2F)CC1)Nc1ccc(F)cc1	D3 antag -73
CC(CC(=O)Nc1ccc(Cl)c([N+](=O)[O-])c1)c1ccccc1 (stereo not given)	D3 antag -57
CCOC(=O)CSc1n[nH]c(-c2cccnc2)n1	none (no result: D1 agonist, D1 antagonist, D1 potentiator)
Cc1cc(F)ccc1NC(=O)CCCN(C)S(=O)(=O)c1ccc(F)cc1	none
CCOC(=O)C1(CC2CCCCO2)CCN(Cc2ccc(OC)cc2F)CC1 (stereo not given)	D3 antag -67
O=C1C=CC(=O)N1c1ccccc1N1C(=O)C=CC1=O	D3 antag -113 (no result: D1 agonist, D1 antagonist, D1 potentiator)
Cc1cccc(NC(=O)CCCn2c(=S)[nH]c3ccccc3c2=O)c1	DRD3 agonist 47
CCOc1ccccc1OCC(=O)Nc1cc(S(=O)(=O)N2CCCCC2)ccc1N1CCN(CC)CC1	D3 antag inconclusive, D1 antagonist -36
Cn1c(=O)n(Cc2ccc(F)cc2)c(=O)c2c1nc1n2CCCN1C1CCCCC1	D3 antag -99
